Assay results: paper PMC9911399, “Two distinct binding modes provide the RNA-binding protein RbFox with extraordinary sequence specificity”
Positions count from the first letter of the chain named. Over roughly 16,000 sequences, “ka relative to ugcaugu” has its median near 0.096; the highest 2% begin near 0.35. Shown is part of a subset that was picked to be rich in the highest values.

T1: RBFOX1 RRM RbFoxmut (Fox-RRM*) (Homo sapiens, UniProt Q9NWB1 109-208, R118D;E147R;N151S;E152T)
T1 sequence: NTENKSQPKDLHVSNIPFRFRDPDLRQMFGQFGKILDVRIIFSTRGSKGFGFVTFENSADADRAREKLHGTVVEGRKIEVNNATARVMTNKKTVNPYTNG

B1: CUCGGGU (DNA:RNA)
RNA: GGGAGACCGGAAUUCAGAUUGUCCCUCGGGUUUAAAUCCCGUCGUAGCCACCA
DNA 1: CAATCTGAATTCCGGTCTCCC
DNA 2: TGGTGGCTACGACGGGATT
B2: AACUACA (DNA:RNA)
RNA: B1 RNA with C25A, U26A, G28U, G29A, G30C, U31A
DNA 1: CAATCTGAATTCCGGTCTCCC
DNA 2: TGGTGGCTACGACGGGATT
B3: GCUCAGC (DNA:RNA)
RNA: B1 RNA with C25G, U26C, C27U, G28C, G29A, U31C
DNA 1: CAATCTGAATTCCGGTCTCCC
DNA 2: TGGTGGCTACGACGGGATT
B4: GGGUUGU (DNA:RNA)
RNA: B1 RNA with C25G, U26G, C27G, G28U, G29U
DNA 1: CAATCTGAATTCCGGTCTCCC
DNA 2: TGGTGGCTACGACGGGATT
B5: GGGGGGU (DNA:RNA)
RNA: B1 RNA with C25G, U26G, C27G
DNA 1: CAATCTGAATTCCGGTCTCCC
DNA 2: TGGTGGCTACGACGGGATT
B6: GGGUUUG (DNA:RNA)
RNA: GGGAGACCGGAAUUCAGAUUGUCCGGGUUUGUUAAAUCCCGUCGUAGCCACCA
DNA 1: CAATCTGAATTCCGGTCTCCC
DNA 2: TGGTGGCTACGACGGGATT
B7: GUCCGGG (DNA:RNA)
RNA: B1 RNA with C25G, G28C, U31G
DNA 1: CAATCTGAATTCCGGTCTCCC
DNA 2: TGGTGGCTACGACGGGATT
B8: GUCGGGU (DNA:RNA)
RNA: B1 RNA with C25G
DNA 1: CAATCTGAATTCCGGTCTCCC
DNA 2: TGGTGGCTACGACGGGATT
B9: GGGUUUU (DNA:RNA)
RNA: B6 RNA with G31U
DNA 1: CAATCTGAATTCCGGTCTCCC
DNA 2: TGGTGGCTACGACGGGATT

The binders below were run against T1, RBFOX1 RRM RbFoxmut (Fox-RRM*) (assay: EMSA; HiTS-Eq, 1 nM pool, 10 min; buffer printed only for the single-RNA assays: 10 mM Tris pH 7.5, 150 mM NaCl, 3.4 mM EDTA, 0.001% NP-40, 30 C). Conditions: tags: His6 N-terminal (pET28a); label: 5' 32P.
Summary of the method: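 These values rest on relative association constants, computed from read-count changes of each RNA species versus the control reaction and normalised to the cognate motif. Reads came from free RNA recovered by 8% native PAGE after purified RbFox RRM (wild type or mutant) at increasing concentrations was equilibrated for 10 min in 50 µL with 1 nM of a 5′-radiolabelled pool with 7 randomized nucleotides and DNA-annealed flanks.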

Binder	binding signal
B1	0.0903 KA relative to UGCAUGU
B2	0.121 KA relative to UGCAUGU
B3	0.0895 KA relative to UGCAUGU
B4	0.448 KA relative to UGCAUGU
B5	0.0952 KA relative to UGCAUGU
B6	0.741 KA relative to UGCAUGU
B7	0.0861 KA relative to UGCAUGU
B8	0.132 KA relative to UGCAUGU
B9	0.0749 KA relative to UGCAUGU
